Our source for the growth values is PubChem BioAssay (NCI).

Compounds without any hit were thinned out: in the full panel of roughly 83,000, 20% have a hit.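 Single-dose data. Exposure time 48 hours. Values below 10 considered active.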 A number with no mark means an inactive call. Activity calls are given as the source filed them.

The assay concerns RPMI-8226 leukemia. The assay is described as follows: NCI-60 one-dose screen, 48 h (100 = growth as untreated, 0 = no growth, -100 = all killed). The note with it: 10 µM unless noted.
Turning to `Nc1nc(-c2cc3c(cc2Cl)NC(=O)/C3=C/c2ccc(Cl)cc2)cs1`, the growth is 31.9%.
As to `Cc1cccc(Cc2cnc(NC(=O)CCc3ccc(C)o3)s2)c1`, the growth was 5.07% (active).
Consider `CC(Cl)(CCl)CS(=O)(=O)c1ccc(Cl)cc1` (stereo not drawn), for which the growth is 99.8%.
`COc1ccc(Cl)cc1NC(=O)c1cc2c([nH]1)-c1nc(NC(=O)C(C)(C)C)sc1CC2`: the growth was 83.8%.
Consider `CC(C)(c1ccc(OCC(O)CNCc2ccco2)cc1)c1ccc(OCC(O)CNCc2ccco2)cc1` (stereo not drawn), for which the growth is 64.8%.
As for `O=C1CCC(c2c(O)cc(O)c3c(=O)c(O)c(-c4ccc(O)c(O)c4)oc23)N1` (stereo not drawn), the figure is 99.5%.
With `COc1ccc(Cn2cc3c(c2-c2cc(OC)c(OC)c(OC)c2)CCc2c(CO)noc2-3)cc1`, the growth was 21.7%.
As for `CC(=O)Cc1cccnc1`, the figure is 93%; as for `CC(/C=C/C=C(\C)[C@H](O)[C@H](C)C(=O)O[C@H]1C[C@H](C)C=C2C=C[C@@]3(C)O[C@@H](O)CC(=O)[C@]3(C)[C@H]21)=C\C=C\C(=O)O`, 27.6%; as for `Nc1nc(-c2cc3c(cc2Cl)NC(=O)/C3=C/c2ccccc2)cs1`, 37.6%.
For `C=CC(=O)NC(=O)Nc1ccccc1Cl`, the growth is 21.4%.
With `CCOC(=O)c1noc2c1CCc1c-2cn(Cc2ccc(OC)cc2)c1-c1cc(OC)c(OC)c(OC)c1` the figure was 24.7%.
Regarding `C=C1C(=O)O[C@H]2[C@H]1CC/C(COC(=O)OC/C1=C/CC[C@@]3(C)O[C@H]3[C@H]3OC(=O)[C@@H](CN(C)C)[C@@H]3CC1)=C\CC[C@@]1(C)O[C@@H]21`, the growth was -5.37% (active).
For `CC1CCC(C(C)C)C(NN)C1` (stereo not drawn), the growth is 104%.
Regarding `Cc1cc(SCc2ccc(Cl)cc2Cl)nc(SCc2ccc(Cl)cc2Cl)n1`, the growth is 103%.
With `CCCC(C)(C)COC(=O)c1cccc(N)c1` the figure was 108%.
As for `O=C1C(Cl)=C(Nc2cccc3cc4ccccc4nc23)C(=O)c2ccccc21`, the figure is 48.7%; as for `CN(C)CCCOc1c(Br)cc(/C=C/C(=O)N(C)CCc2cc(Br)c(OCCCN(C)C)c(Br)c2)cc1Br`, -23.6% (active); as for `Nc1nccc(=S)[nH]1`, 96.6%.
As for `C=C1C(=O)O[C@H]2[C@H]1CC/C(COC(=O)CCCC(=O)OC/C1=C/CC[C@@]3(C)O[C@H]3[C@H]3OC(=O)C(=C)[C@@H]3CC1)=C\CC[C@@]1(C)O[C@@H]21`, the figure is -9.1% (active); as for `O=C(NNC(=O)c1ccc([N+](=O)[O-])cc1)c1ccc([N+](=O)[O-])cc1`, 95.5%.
For the compound `COc1cc(C(=O)NNC(=O)c2ccccc2C(=O)O)cc(OC)c1OC`, the growth is 10.8%.
With `O=S(c1ccccc1)c1ccc2nnnn2n1` (stereo not drawn) the figure was 95.7%; with `Cc1ncc(CO)c(C(=O)O)c1O`, 131%; with `CCOC(=O)c1noc2c1CCc1cn(Cc3cc(OC)cc(OC)c3)cc1-2`, 99.9%.
Turning to `CCCCCC/C=N/Nc1ccc([N+](=O)[O-])cn1`, the growth is 105%.
With `CC[C@@]1(O)C(=O)OCc2c1cc1n(c2=O)Cc2c-1nc1ccccc1c2/C=N/OC(C)(C)C` the figure was -2.84% (active); with `CC(=O)Oc1ccc(C(OC(C)=O)OC(C)=O)cc1`, 107%; with `C=C1C(=O)O[C@H]2[C@H]1CC/C(COC(=O)n1ccnc1C)=C\CC[C@@]1(C)O[C@@H]21`, 100%.
`C=C1C(=O)O[C@H]2[C@H]1CC/C(C(=O)NCCOCCOCC(=O)Nc1ccc(OC)c(C(N)=O)c1O)=C\CC[C@@]1(C)O[C@@H]21`: the growth is 97.2%.
As for `Cc1cc(C)c(O)c(C(=O)CC(Br)C(=O)O)c1` (stereo not drawn), the figure is 35.8%.
With `COc1ccc(-c2ccc(NC(=O)Nc3cccc(C(F)(F)F)c3)c(C)n2)cc1` the figure was 22.6%.
With `COc1ccc(Cn2cc(COc3ccc4c5ccnc(C)c5n(CCCc5ccccc5)c4c3)nn2)cc1` the figure was -3.72% (active).
For the compound `O=S(=O)(O)c1ccc(F)cc1`, the growth was 100%.
On to `Cc1nccc2c3ccc(OCc4cn(Cc5ccc(Br)cc5)nn4)cc3n(CCCc3ccccc3)c12`, for which the growth was 72.9%.
For the compound `Cl[C@@H]1CCO[C@H](c2cc3ccccc3c3ccccc23)C1`, the growth was 83.3%.
As to `Nc1ncnc2c1c(C(F)(F)F)cn2[C@@H]1O[C@H](CO)[C@@H](O)[C@H]1O`, the growth was -20.3% (active).
Take `C#C[C@@]1(O)[C@@H](CO)O[C@@H](n2cc(Br)c3c(Cl)ccnc32)[C@@H]1O`: the growth is 0.227% (active).
